# In the supplement of paper PMC11417369:
# ± gives the standard deviation of the averaged measurements. Over roughly 25,000 sequences, “ln(normalized median fluorescence intensity)” has its median near 8.6; the highest 2% begin near 10. What follows is part of a selection rich in the highest values, with near analogues and random picks from the rest.
# System: PfAP2-EXP AP2 domain (GST-tagged)
# Assay: gcPBM binding intensity (ln(normalized median fluorescence intensity)); higher = stronger DNA binding
# Procedure, shortened: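 GST-tagged P. falciparum DNA-binding domains produced in E. coli were incubated for 1 h on an Agilent 4 × 180k array of primer-extended double-stranded 36-bp intergenic genomic probes with negative controls. Binding intensity is the highest Masliner-normalised natural-log median intensity across replicate spots of either probe orientation, with bound protein detected by Alexa488 anti-GST antibody at 488 nm.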
row,Sequence,gcPBM binding intensity (ln)
1,TATATATATATGTATACACACATATGTATGTTATGT [CACACA_site4053],9.65 ± 0.28
2,AAAAAAAAAAAAAAATGTACATAAAAATGATATAAT [XGTACX_site4096],8.7 ± 0.55
3,CACACCCACCAACACACACACACACCCACCCATATA [CACACA_site366],8.61 ± 0.57
4,TTTTTCTTTTTTACAGTGCATAAATATATGTATTGT [GTGCAC_site9399],8.61 ± 0.32
5,AAGGAATAATATAAAACACACACATAAATATAAATA [CACACA_site9115],8.68 ± 0.26
6,ATTTAAAACAAAAGTAGTACGTCTAATAAATTCAAC [XGTACX_site4344],8.45 ± 0.34
7,TTGTGTACATATTAAGTGCATATATATATATATATA,10.4 ± 0.33
8,GTATATATATATATATATATATATTTTTATTTATTT [CACACA_negctrl_site589],8.65 ± 0.18
9,TATTTATATTTATACACACACACAAAAAAAAAAAAA [CACACA_site6817],8.36 ± 0.57
10,TTTGTGTAAAGAATCAGTACATATAATATATATATA [XGTACX_site1972],9.34 ± 0.33
11,AAAAAAAAAAATATCACACACACATAAATATAAACC [CACACA_site2278],8.77 ± 0.49
12,TACAATATAAAATACACACGCACACCGAAAAAAAAA [CACACA_site5865],8.53 ± 0.4
13,AACATTATAGGACACACACACACATATATATATATA [CACACA_site4721],10.3 ± 0.13
14,AATGTGCTCGCTATTACACACTCATTGGGATAAACT [CACACA_site7043],8.56 ± 0.4
15,AATATATATTTGTGTACACATTATATATATATATAT [CACACA_site6103],10 ± 0.35
16,AAAAAAAAAAATATCACACACACATAAATATAAACA [CACACA_site7138],8.6 ± 0.61
17,CATATTTGTTGACACACACACATATTTATATAAATA [CACACA_site7648],8.74 ± 0.4
18,ATACATATACACATATGTACATATGAAAAGAAAAAT [XGTACX_site6445],8.94 ± 0.45
19,CACAAGAAAATTCACACACACACATATATATATATA [CACACA_site3880],10.1 ± 0.27

row,Sequence,gcPBM binding intensity (ln)
1,TGTATTTTTAACATATGTACGAATAGCACGTGTTAT [XGTACX_site3640],8.89 ± 0.44
2,AAAATAATGTATATATGTACATATAAATATATATAT [XGTACX_site8081],9.32
3,ATATATATATAATGTAGTACTATTTAATAATAAGCC [XGTACX_site1263],9.775 ± 0.078
4,GTATAATATTCATATTCACACATTAAAATATATTTA [CACACA_site4879],8.49 ± 0.49
5,ATTATAAATTAAAATACACACATATATACCTAATAT [CACACA_site5541],8.47 ± 0.4
6,ATTTTACATATTTGCACACATATATTTATATACATA [CACACA_site854],8.89 ± 0.4
7,GAAAAAAAAAAAAATACACACAAATTGGTATATAAT [CACACA_site4369],8.41 ± 0.39
8,TAAATAAATAAAAAAACACACATATATATATATATA [CACACA_site4029],10.2 ± 0.32
9,AATGTATATATGTAATGTACATATGTAATGTATATA [XGTACX_site6509],8.62 ± 0.46
10,AATCAATAAATAAAAACATGCATATATATATATATA [TGCATGCA_site438],10.3 ± 0.47
11,AAAAATTAGAAACACACACACATATATATATATATT [CACACA_site1042],8.71 ± 0.22
12,AAAAAAAGAAATAATAAAAAATATATATATATATAT [GTGCAC_negctrl_site702],10.1 ± 0.44
13,GTTATTAAATAATTCACACACATATATAAATAAATA [CACACA_site7129],8.31 ± 0.48
14,TTTTTTTTTTTTTTTATAGTACATTACCAAAAAAAA [CACACA_negctrl_site1197],8.27 ± 0.39
15,AATATTTTACAATACACATGCAAATAATATTCTAAA [TGCATGCA_site618],8.63 ± 0.39
16,TATAAAAGGAAACACACACACATATATATATATATA [CACACA_site939],10.2 ± 0.4
17,TGTATATTTGTTGTTACACACATATATTTTTTTTTT [CACACA_site128],8.53 ± 0.3
18,AAACATATAAACATATGTACATATAAACATATATAC [XGTACX_site5026],8.64 ± 0.33
19,TGAAAAATGTAATGCTCACACATATATATATATATA [CACACA_site5213],10.2 ± 0.32

row,Sequence,gcPBM binding intensity (ln)
1,ATTTTTGAACGGTACAGTACAGAATTTAATTAACCC [XGTACX_site47],9.13 ± 0.54
2,TATATATCGCATAAAACACACAAAAAAAAAATTAAA [CACACA_site7767],8.35 ± 0.59
3,TATATTTATTTATACACATGCATATTTTAAGGGCTC [TGCATGCA_site885],8.72 ± 0.4
4,AAAACTTGTCAGAATGGACACACGAATTAAAGGCCT [CACACA_site1215],8.79 ± 0.52
5,TCGAATATCTTATAGGTGCATCATAAATACATATGT,8.69 ± 0.28
6,ATATATATATATATATGTACACATAAAAAGAAAGAA [XGTACX_site1603],10.2 ± 0.21
7,ATATATATATATATATGTACATATTATTAATAATAT [XGTACX_site6667],10.2 ± 0.35
8,TATATATGTTTTTATGTACACACTTTTAACCTAAGA [CACACA_site1149],8.71 ± 0.36
9,GTCTATTCAAAAAAGTGTACGGACATATAAACATAC [XGTACX_site6516],9.04 ± 0.28
10,AAAACAAACGGACACACACACATATATATATATATA [CACACA_site5924],10.1 ± 0.32
11,CCCCCCCACGGACACACACACATACATACCACATAT [CACACA_site5303],10.3 ± 0.19
12,TACAAAAGCGATACGGCACACATTTCCTGTTTAAAT [CACACA_site2746],8.74 ± 0.33
13,TATATATATATATATTGTACATATTGTATATATTGT [XGTACX_site3212],9.98 ± 0.21
14,ATATAAATATAGTGTGCACACACATAATATATATAT [CACACA_site8713],9.38 ± 0.057
15,TTTTTTTTTCTTTCTTTCTTTTGTAAAAACCTCAAA [CACACA_negctrl_site723],8.46 ± 0.37
16,ATATATATGTATGTATGTACTTATTTATTTATTTAT [XGTACX_site7740],8.32 ± 0.16
17,TTTTATTATTCTTCTCTCTTATATATATATATATAT [CACACA_negctrl_site646],10.2 ± 0.26
18,TATGCATATACACAAGCACACATATATATATATATA [CACACA_site8266],10.1 ± 0.32
19,ATATATATTATAAAATGTACAAATGTTATATAAAAT [XGTACX_site4750],8.85 ± 0.45
